# Sampled rows, rich in hits. Any-hit rate of the full collection: about 2.3%.
# ANO1 block: inhibitors of mouse TMEM16A calcium-activated chloride channel. HEK293 TMEM16A/YFP iodide influx fluorescence, ionomycin. normalized B-score (activity score, 25-100; higher = stronger inhibition) at 10 µM. 310,000 compounds, 1.2% hits. AID 588511;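 active means ratio plate-corrected score three or more library SD toward inhibition, starting fluorescence score within five deviations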;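 further: score derived from kinetic fluorescence span divided by baseline fluorescence per well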
# Target sequence (Q8BHY3 whole entry, looked up): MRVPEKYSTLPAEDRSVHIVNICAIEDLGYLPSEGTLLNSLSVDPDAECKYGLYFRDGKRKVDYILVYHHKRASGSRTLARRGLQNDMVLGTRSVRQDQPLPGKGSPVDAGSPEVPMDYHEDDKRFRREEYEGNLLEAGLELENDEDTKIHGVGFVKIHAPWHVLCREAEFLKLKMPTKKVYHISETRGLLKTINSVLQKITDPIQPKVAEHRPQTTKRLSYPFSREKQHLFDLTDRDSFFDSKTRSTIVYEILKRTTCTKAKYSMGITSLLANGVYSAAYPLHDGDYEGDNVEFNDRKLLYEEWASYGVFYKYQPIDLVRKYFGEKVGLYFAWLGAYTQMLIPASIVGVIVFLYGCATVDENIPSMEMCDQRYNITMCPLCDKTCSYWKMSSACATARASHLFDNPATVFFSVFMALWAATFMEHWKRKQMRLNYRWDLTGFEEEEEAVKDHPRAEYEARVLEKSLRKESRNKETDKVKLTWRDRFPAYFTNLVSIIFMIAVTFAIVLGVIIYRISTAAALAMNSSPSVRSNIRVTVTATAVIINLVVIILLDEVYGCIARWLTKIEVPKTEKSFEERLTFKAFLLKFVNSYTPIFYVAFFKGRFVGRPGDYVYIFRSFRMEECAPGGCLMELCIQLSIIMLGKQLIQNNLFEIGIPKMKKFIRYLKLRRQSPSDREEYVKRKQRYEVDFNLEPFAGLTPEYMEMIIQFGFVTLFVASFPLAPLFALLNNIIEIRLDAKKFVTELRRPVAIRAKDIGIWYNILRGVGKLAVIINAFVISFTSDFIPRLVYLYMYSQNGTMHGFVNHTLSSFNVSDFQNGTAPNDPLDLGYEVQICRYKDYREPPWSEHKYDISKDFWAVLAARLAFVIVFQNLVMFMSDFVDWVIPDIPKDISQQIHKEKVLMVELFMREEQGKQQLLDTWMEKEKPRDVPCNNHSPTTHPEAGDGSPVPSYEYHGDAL
# CHT inh: inhibitors of human choline transporter CHT; Q9GZV3; CHT-expressing cells, membrane potential dye, choline response; stronger effect = lower value; B-score at 10 µM; 310,000 compounds, 0.86% hits;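 active means B-score over 3 SD under the library average, and starting fluorescence ratio not unusually high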;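 further: choline stimulus applied at its EC90 after an EC20 pre-addition; B-score computed on integrated fluorescence ratio after choline addition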
# TMEM16A act: mouse TMEM16A channel activation, primary screen. Q8BHY3. HEK293 TMEM16A/YFP-H148Q/I152L, iodide quench fluorescence; stronger effect = lower value. B-score at 10 µM. 340,000 compounds, 0.3% hits. AID 623877;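 active means fluorescence-ratio B-score plate-corrected deviation score at least 3 library SD below zero, with starting fluorescence score within 5 deviations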;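 further: channel opened by trigger with iodide after compound preincubation; score built on the fluorescence ratio of max minus min over baseline; more negative score means more quench and so TMEM16A activation or potentiation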
# CHT PAM: allosterically activates the human high affinity choline transporter; Q9GZV3; CHT-expressing cells, membrane potential dye, choline EC20; stronger effect = higher value; LV-AA mutant CHT in HEK293 cells; B-score at 10 µM; 310,000 compounds, 0.49% hits; AID 488977;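 active means initial fluorescence not abnormally high and integrated response B-score, plate-corrected, over 3 SD above library mean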
# CHT activ conf: human CHT activation, confirmatory screen | CHT-expressing cells, membrane potential dye fluorescence (FDSS); % of choline EC20–EC90 response window; HEK293 expressing CHT LV-AA mutant; choline added at its EC20 | shares compounds with CHT PAM | 2,500 compounds, 91% hits | activation, % at 10 µM;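 active means primary screen active, with duplicate mean activation above negative control mean plus 3 SD, cut at about 11% in these data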
# HEK293 MP dye: activity in parental HEK293 cells lacking CHT; 2,500 compounds, 62% hits; shares compounds with CHT PAM; membrane potential dye fluorescence (FDSS); measured after EC20 choline addition; ratio readout change at 10 µM, hits read low; AID 623908;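 active means duplicate-averaged ratio beyond 3 SD from buffer wells, up or down, though filed actives are nearly all decreases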
# The depositor's hits bear a star; i = inactive; / = no result shown.
SMILES,ANO1 block,CHT inh,TMEM16A act,CHT PAM,CHT activ conf,HEK293 MP dye
CC1CCN(c2nc3c(c(=O)n(C)c(=O)n3C)n2Cc2ccccc2)CC1,i,i,i,6.61*,7.1,i
CC1CSc2n(-c3cccc(C(F)(F)F)c3)cc(-c3ccccc3)[n+]21 (stereo unspecified),i,i,i,i,50.2*,-31.1*
COc1ccc(CCNC(=O)C2CCC(=O)N2CCc2ccccc2)cc1OC (stereo unspecified),i,i,i,i,/,/
CCOC(=O)N1CCN(c2cc(NCCC(=O)O)c3c4c(onc24)-c2ccccc2C3=O)CC1,i,i,-11.6*,i,25.7*,-60.1*
COc1ccc(S(=O)(=O)Nc2c(C(=O)O)[nH]c3ccccc23)cc1,i,i,i,i,/,/
NC1=NC[C@H](Cc2ccccc2)N1CC1CCCCC1,i,i,i,i,32.0*,i
CN(Cc1cnn(C)c1)C(=O)CC1C(=O)NCCN1Cc1cccc(Oc2ccccc2)c1 (stereo unspecified),i,i,i,i,/,/
Cn1c(=N)n(CC(=O)c2ccc(Br)s2)c2ccccc21,i,i,i,i,/,/
Cc1c(N2C(=O)/C(=C/c3ccccc3)SC2=S)c(=O)n(-c2ccccc2)n1C,i,i,i,i,/,/
COc1cc(C=O)ccc1OCCOc1ccccc1[N+](=O)[O-],i,i,i,i,/,/
CCN1CCN(c2nc(NCCO)c3ccccc3n2)CC1,i,i,i,8.87*,75.9*,-79.1*
CN(C)C(/C=C/Nc1cccc(Br)c1)=C(C#N)C#N,i,i,i,i,49.1*,-42.4*
COc1ccc(C)cc1S(=O)(=O)N(C)CC(=O)N1CCN(c2ccccc2)CC1,i,i,i,i,/,/
Cc1ccccc1-c1nc(CN2CCC(C(=O)NCCCN3CCOCC3)CC2)c(C)o1,i,i,i,i,40.1*,-25.9*
CNC(=O)Nc1cccc(-c2ccnc(C)n2)c1,i,i,i,i,/,/
Cc1ccnc2nc(C(=O)Nc3nccs3)nn12,i,i,i,i,40.1*,i
OCCN1CCN(c2ncnc3ccc(Br)cc23)CC1,i,i,i,12.9*,38.3*,-29.6*
CN(C)N1C(N)=C(C#N)C(c2cccs2)C2=C1CC(C)(C)CC2=O (stereo unspecified),i,i,i,i,/,/
CC1CN(C(=O)COC(=O)c2ccc(Cl)c(S(=O)(=O)N3CCCCC3)c2)CC(C)O1 (stereo unspecified),i,i,i,i,/,/
COc1cnc(-c2ccccc2)nc1Oc1ccc(C(C)(C)C)cc1,i,i,i,i,/,/
COc1ccc(Nc2nc(N3CCN(C)CC3)nc3ccccc23)c(OC)c1,i,i,i,i,/,/
CN1CCc2c(C#N)c(N3CCCCC3)nc(N3CCOCC3)c2C1,i,i,/,6.98*,42.8*,-53.1*
CCOC(=O)/C(C#N)=C/c1c(N2CCN(C)CC2)nc2c(C)cccn2c1=O,i,i,i,i,46.2*,-48.2*
COCCNc1ccnc2c(Cl)cccc12,i,i,i,6.3*,56.6*,-61.3*
Cc1sc2ncnc(SCc3ccco3)c2c1C,i,i,i,i,/,/
Cc1ccc2c(CN3CCN(CCO)CC3)cc(=O)oc2c1C,i,i,i,8.9*,54.4*,-58.6*
c1ccc2c(N3CCCCC3)nc(N3CCOCC3)nc2c1,i,i,i,6.73*,40.2*,-43.7*
CC(=O)CCc1ccc(OCCCCN2CCC(Cc3ccccc3)CC2)cc1,i,i,i,i,14.7*,-25.6*
N#Cc1cc([N+](=O)[O-])ccc1N1CCCC1,i,i,i,i,/,/
C[C@H](NC(=O)[C@H]1N2C(=O)c3ccccc3C2SC1(C)C)C(=O)N1CCC[C@H]1C(=O)O (stereo partly specified),i,i,i,i,/,/
